“And” between values parts separate entries of the source, which are not always exact repeats. Identical values can stand only once. Screen size: about 420,000 compounds; about 50,000 (12%) were called active. Inconclusive results (about 26%) are left out. The call rests on the fitted dose curve; in most records, active means well fitted inhibition curve with a large enough effect; inconclusive means small, poorly fitted or top-dose-only effect; inactive means flat fitted curve, though single readings scatter. What follows is part of a selection rich in actives, with near analogues and random picks from the rest. A call without a number means that no potency is given here.
assay: qHTS for Inhibitors of human tyrosyl-DNA phosphodiesterase 1 (TDP1): qHTS in cells in presence of CPT; details: chicken DT40 Tdp1-/-;hTDP1 cells + 20 nM CPT, ATP luminescence, 48 h; series mostly up to 46.2 µM; further: nearly all actives have a fitted effect of over 55% in size
In short: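 Chicken DT40 Tdp1-/- cells stably complemented with human TDP1 were seeded at 400 cells/well in medium containing 20 nM camptothecin, exposed to pin-transferred compounds, and grown at 37 °C for at least 48 hr. Viability was read as ATP luminescence.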
Potency means the concentration at half of the fitted maximal effect.

Row | SMILES | Potency
1 | CCc1ccccc1OCC(=O)Nc1nnc(C2CC2)s1 | inactive
2 | CCCNC(=O)C1(C)CCN1C(=O)Cc1ccc(-c2ccccc2)cc1 (stereo unspecified) | 16.4 µM (active)
3 | COc1ccc(C(=O)O)cc1S(=O)(=O)NCc1cccnc1 | inactive
4 | CCC(=O)Nc1ccc2nc(SCC(=O)N3CCc4ccccc43)sc2c1 | 16.4 µM (active)
5 | Cc1cc(C)c(NC(=O)C[N+](C)(C)CC(O)COc2cccc3ccccc23)c(C)c1 (stereo unspecified) | 18.4 µM (active)
6 | CSc1ccc(CN(C)CC(=O)NCc2ccc(F)cc2)cc1 | inactive
7 | CCCc1nnc(SCC(=O)Nc2ccc(C(=O)OCC)cc2)o1 | 23.1 µM (active)
8 | CCOC(=O)C1C(c2ccc(O)cc2)NC(=O)NC1(O)C(F)(F)F (stereo unspecified) | inactive
9 | Cc1cc(C)nc(N/N=C/c2ccncc2)n1 | inactive
10 | Cc1ccc2nc3n(c(=O)c2c1)CCC3 | inactive
11 | O=C(COC(=O)COc1cccc(F)c1)NCC1CCCCC1 | inactive
12 | Cc1cccc(-n2ncc(Cl)c(Cl)c2=O)c1 | 5.17 µM (active)
13 | Cc1nc2scc(-c3cccs3)c2c(=O)n1N | inactive
14 | CC1(C(=O)NCc2ccc3c(c2)OCO3)CCN1C(=O)Cc1cccs1 (stereo unspecified) | inactive
15 | Cc1nn(-c2ccccc2)c2c1C(=O)NC(=O)C(C)(C)C2 | inactive
16 | O=C(COC(=O)c1cccc(Cl)c1)Nc1ccc2[nH]c(=O)[nH]c2c1 | inactive
17 | Cc1nn(C)c(C)c1S(=O)(=O)N1CCC(CO)(Cc2ccc(Cl)cc2)CC1 | inactive
18 | CCOC(=O)N1CCN(c2c(NCCCN3CCCC(C)C3)c(=O)c2=O)CC1 (stereo unspecified) | inactive
19 | O=C(O)C1CCCN(CCC=C(c2ccccc2)c2ccccc2)C1 (stereo unspecified) | inactive
20 | COc1cccc(Cn2c(=O)cnc3cncnc32)c1 | 1.46 µM (active)
21 | COc1ccccc1CNC(=O)Cn1c(=O)oc2cc(Cl)ccc21 | inactive
22 | COc1ccc(CC2c3cc(OC)c(OC)cc3CC[N+]2(C)CCC(=O)OCCCCCOC(=O)CC[N+]2(C)CCc3cc(OC)c(OC)cc3C2Cc2ccc(OC)c(OC)c2)cc1OC (stereo unspecified) | 16.4 µM (active)

Row | SMILES | Potency
23 | S=C(NCCc1ccccc1)Nc1ccccc1 | inactive
24 | COc1cc(OC)cc(C(=O)NCC(=O)OCC(=O)NC(C)CCc2ccccc2)c1 (stereo unspecified) | inactive
25 | Cc1ccc(S(=O)(=O)Nc2ccc3c(c2)C(=O)N([C@H](C)CO)C[C@@H](C)[C@@H](CN(C)C(=O)Nc2cccc4ccccc24)O3)cc1 | 20.6 µM (active)
26 | O=C(Nc1nnc(C2CC2)s1)C1=NN(C2CCS(=O)(=O)C2)C(=O)CC1 (stereo unspecified) | inactive
27 | Cc1ccc(Nc2nnc(SC(C)C(=O)NC3CC3)s2)cc1 (stereo unspecified) | inactive
28 | Cc1ccc(S(=O)(=O)c2cc3c(=O)n4cccc(C)c4nc3n(CCc3ccccc3)c2=N)cc1C | inactive
29 | O=C(COc1ccccc1Cl)N1CCCCCCC1 | inactive
30 | C/C(=N\NC(=O)c1cc(-c2ccc(O)cc2)nc2ccccc12)c1cccnc1 | 20.6 µM (active)
31 | CC[C@]1(C(=O)OC)[C@H]2C(=O)N(C)C(=O)[C@H]2[C@H]2CN(C)C(=NCc3ccccc3)N21 | inactive
32 | COc1ccc(NC(=O)CN(C)C(=O)c2cc(C3CC3)nn2-c2ccccc2)cc1 | inactive
33 | COc1cccc(CNC(=O)CCC2CCCN(C(=O)c3cc(C)[nH]n3)C2)c1 (stereo unspecified) | inactive
34 | Cc1cccc(C)c1Nc1c(-c2ccccc2O)nc2ncccn12 | 20.6 µM (active)
35 | CC(=O)N(CC(O)CO)c1c(I)c(C(=O)NCC(O)CO)c(I)c(C(=O)NCC(O)CO)c1I (stereo unspecified) | inactive
36 | Brc1cccc(-c2nnn3c2nc(NC2CCCCC2)c2ccccc23)c1 | inactive
37 | Cc1cccc(OC(C)C(=O)N2CCc3ccccc3C2)c1 (stereo unspecified) | inactive
38 | O=C(CCS(=O)(=O)c1ccccc1)NC1CCCC1 | inactive
39 | CCN1CCN(CC(=O)Nc2sc3c(c2C#N)CCC3)CC1 | inactive
40 | CC1(C)Cc2cccc(OCC(=O)NCc3ccccc3)c2O1 | inactive
41 | O=C(Nc1cccc(NC(=O)c2ccc(Br)cc2)c1)c1ccccc1 | inactive
42 | Cc1ccc(NC(=O)CN(C)C(=O)COC(=O)c2nccnc2N)cc1 | inactive
43 | Cn1cccc1/C=N/NC(=O)c1ccc(OC(F)(F)C(F)F)cc1 | inactive
44 | Cc1ccccc1NC(=S)Nc1cccc([N+](=O)[O-])c1 | inactive

Row | SMILES | Potency
45 | CCCCOC(=O)CNc1nnc(SCC(=O)OCC)[nH]c1=O | 10.3 µM (active)
46 | COc1ccccc1N(CC(=O)Nc1ccccc1C(=O)N1CCCC1)S(C)(=O)=O | inactive
47 | CN(Cc1cccs1)C(=O)Cc1c[nH]c2ccccc12 | inactive
48 | Cc1c(NC(=O)C(C)Oc2cccc(Cl)c2)c(=O)n(-c2ccccc2)n1C (stereo unspecified) | inactive
49 | CCOC(=O)CC1(NC(=O)c2cc(COc3cncc(Cl)c3)on2)CCCCC1 | 23.1 µM (active)
50 | Cc1ccc(CNC(=O)Nc2nnc([C@H]3C[C@H](O)[C@@H](CO)O3)s2)cc1 | inactive
51 | Cc1ccc(C(=O)N2CC(=O)Nc3ccccc32)o1 | inactive
52 | CC(=O)Nc1ccc(NC(=O)C(C)n2c3ccccc3c3nc(=O)cc(C)n32)cc1 (stereo unspecified) | inactive
53 | CN1OC[C@@H]2CN[C@H](c3ccc(-c4ccccc4)cc3)C[C@@H]21 | inactive
54 | Cc1nc(NC(=O)C2CCCCC2)sc1C | inactive
55 | COc1ccc(NC(=O)CN(C)C(=O)c2n[nH]c3ccccc23)cc1 | inactive
56 | Cn1nc(C(F)(F)F)c2cc(NC(=O)OCC(C)(C)C)sc21 | inactive
57 | O=S(=O)(NC1CCCC1)c1ccc(-n2cnnn2)cc1 | inactive
58 | O=C(Cc1ccc(S(=O)(=O)N2CCOCC2)s1)Nc1ccc(Br)c(C(F)(F)F)c1 | 14.6 µM (active)
59 | CC(C)CCC(=O)Nc1cc(S(=O)(=O)N2CCOCC2)ccc1N1CCCC1 | inactive
60 | COc1ccc(C(=O)OCC(=O)c2ccc(Cl)s2)c(OC)c1OC | inactive
61 | Cc1ccc(S(=O)(=O)Oc2ccc(/C=N/NC(=O)c3ccncc3)cc2)cc1 | inactive
62 | CSCCC(Nc1ccc(S(=O)(=O)N2CCOCC2)cc1[N+](=O)[O-])C(=O)OCC(=O)N(C(C)C)C(C)C (stereo unspecified) | inactive
63 | COc1ccc(-c2nc(CS(=O)CC(=O)N3CCc4ccccc4C3)c(C)o2)cc1 (stereo unspecified) | 16.4 µM (active)
64 | CC(C)(C)SCCSC1=CC(=O)CC(c2ccccc2)C1 (stereo unspecified) | inactive
65 | CC(C)CC(N=C1NC(C)(C)Cc2ccccc21)C(=O)O (stereo unspecified) | inactive
66 | Cc1noc(C)c1-c1cc(NCc2cccnc2)ncn1 | inactive

Row | SMILES | Potency
67 | COc1ccc(NC(=O)CCCNC(=O)Cn2cnc3sc4c(c3c2=O)CCCC4)cc1OC | inactive
68 | CC(C)C(c1nnnn1C1CCCCC1)N1CCN(C(=O)c2ccco2)CC1 (stereo unspecified) | inactive
69 | CS(=O)(=O)N(CC(=O)NC1CCCC1)Cc1ccc(F)cc1 | inactive
70 | Cc1cc(C(=O)NC2CC(C)(C)Cc3c2cnn3-c2ccccc2)n[nH]1 (stereo unspecified) | inactive
71 | COc1ccc(S(=O)(=O)N2CCOCC2)cc1NC(=O)CC1CC2CCC1C2 (stereo unspecified) | inactive
72 | Cc1cc(C(=O)NCCCc2ccccc2)no1 | inactive
73 | COc1ccc(-n2nnnc2-c2nc3ccccc3s2)cc1 | inactive
74 | COc1ccc(OC)c(NC(=O)C2CCN(S(=O)(=O)c3ccc(C)cc3)CC2)c1 | inactive
75 | COc1ccc(OCCC(=O)c2ccc(OC)cc2)cc1 | 2.59 µM (active)
76 | COc1cc(NC(=O)CN2CCN(S(=O)(=O)c3ccc(Br)cc3)CC2)cc(OC)c1 | inactive
77 | CC(C)c1ccc(C(=O)NCCCc2ccccc2)cc1 | inactive
78 | CCOC(=O)c1cc2c(n(-c3ccc(C)cc3)c1=O)CCCC2=O | inactive
79 | O=C1CN(C(=O)c2ccccc2F)C(c2ccc(F)cc2)c2cc(F)ccc2N1 (stereo unspecified) | inactive
80 | O=C(C1CCCO1)N1CCN(S(=O)(=O)c2ccc(Br)cc2)CC1 (stereo unspecified) | inactive
81 | COc1cccc(/C=N/Nc2cc(C)nc(-c3ccccc3O)n2)c1O | 18.4 µM (active)
82 | Cc1oc2c(c1C(=O)N1CCOCC1)C(=O)c1ccccc1C2=O | 2.59 µM (active)
83 | CN1CCN(CCC(=O)N/N=C/C=C2\N(C)c3ccccc3C2(C)C)CC1 | inactive
84 | O=c1cc(CO)oc(C(Nc2cccc(C(F)(F)F)c2)c2ccccn2)c1O (stereo unspecified) | inactive
85 | CCN(CC(=O)NCc1ccc(F)cc1)S(=O)(=O)c1ccc(Cl)s1 | inactive
86 | COc1cccc2c1cc1c(=O)n(CC(=O)N3CCN(c4cccc(Cl)c4)CC3)nc(C)n12 | inactive
87 | COc1ccc(C(=O)Nc2ccc3nc(N4CCCCC4)cc(C)c3c2)cc1OC | 23.1 µM (active) and 20.6 µM (active)
88 | CCN1C(=O)[C@H]2[C@@H](c3ccc(-c4ccc(OC)cc4)cc3)N[C@@](Cc3ccccc3)(C(=O)OC)[C@H]2C1=O | 18.4 µM (active)

Row | SMILES | Potency
89 | Cc1cc(C)nc(SCC(=O)c2ccc(Cl)cc2)n1 | inactive
90 | CC(C)CCNC(=O)c1[nH]c(C(F)(F)F)nc1-c1ccccc1 | inactive
91 | Cc1cccc(C)c1NC(=O)N1CC(C)OC(C)C1 (stereo unspecified) | inactive
92 | Cc1ccc(NC(=O)CSc2nnc(CNC(=O)c3ccccc3F)o2)cc1Cl | inactive
93 | CCCS(=O)(=O)N1CCN(C(=O)c2cccs2)CC1 | inactive
94 | CCCn1c(=O)c2c(C(F)(F)F)cc(-c3cccs3)nc2n(CCC)c1=O | inactive
95 | COC(=O)c1ccc(NC(=O)CSc2nc(N)c(NC(=O)c3ccc(Br)o3)c(=O)[nH]2)cc1 | inactive
96 | CC(Oc1ccc(F)cc1)C(=O)Nc1cc(S(=O)(=O)N2CCOCC2)ccc1N1CCN(C)CC1 (stereo unspecified) | inactive
97 | Cc1ccc(CNS(=O)(=O)CCNC(=O)c2ccccc2)cc1 | inactive
98 | O=C1OC(c2ccc(Cl)cc2)=N/C1=C\c1cccnc1 | inactive
99 | Cc1cccc(C(=O)NNC(=O)CSc2nnc(C(C)C)n2C)c1 | inactive
100 | Cc1cc(N2CCN(C)CC2)nc2ccc(NC(=S)N3CCOCC3)cc12 | inactive
101 | CCOC(=O)/C(=C\c1ccc([N+](=O)[O-])cc1)C(=O)c1cc(C(C)=O)c(Nc2ccccc2)s1 | 0.58 µM (active)
102 | COc1ccc2c(c1)C(NS(=O)(=O)OCC(Cl)(Cl)Cl)CCC2 (stereo unspecified) | inactive
103 | Cc1cc(-c2n[nH]c(=S)n2-c2ccc(C)c(C)c2)no1 | inactive
104 | CC(=O)Nc1cccc(-c2ccnc3c2CC(C)(C(=O)NCc2ccccc2)O3)c1 (stereo unspecified) | 0.82 µM (active)
105 | O=C(OC1CCCCC1=O)c1cccc(S(=O)(=O)NCc2ccccc2)c1 (stereo unspecified) | inactive
106 | FC(F)(F)c1cccc(N/N=C/c2ccccc2)c1 | inactive

Reference: PubChem BioAssay AID686979 (National Center for Advancing Translational Sciences (NCATS), 2013)
